Among all 310,000 compounds or so, about 1,000 (0.32%) were called active. Only a sample is shown. Measured potencies and affinities stand elsewhere. A number with no mark means an inactive call. No rule for the calls is given here.
test: Inhibition of PhoP regulon, Salmonella typhi GFP reporter cells, confirmation, 4 h (AID 1850); details: Salmonella Typhi PhoP-promoter GFP reporter, fluorescence, at 50 µM, hits give high values;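 also: 0% = induced wells with vehicle and 100% = uninduced wells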

Row | Structure (SMILES) | inhibition [%]
1 | CO/N=C(\C(=O)N[C@@H]1C(=O)N2C(C(=O)O)=C(COC(N)=O)CS[C@H]12)c1ccco1 | -2.22
2 | COCC1=C(C(=O)OC(C)OC(=O)OC(C)C)N2C(=O)[C@@H](NC(=O)/C(=N\OC)c3csc(N)n3)[C@H]2SC1 (some centres not stated) | 15.8
3 | COc1ccc(OCC(=O)Nc2c3c(nn2-c2ccccc2)CS(=O)(=O)C3)cc1 | -4.09
4 | CC1=NCCc2c1[nH]c1ccccc21 | 5.56
5 | CCCC/C=C1\CCc2c([nH]c3ccccc23)C1=O | 8.47
6 | O=C(CCS(=O)(=O)Cc1ccc(Cl)cc1)NCCc1ccccc1 | -1.47
7 | CC1=C(C(=O)OC(C)C)C(c2ccc(C)o2)C(C(=O)OC(C)C)=C(C)N1 | 6.14
8 | COc1ccccc1CN1CC(C(=O)NC2CCCCC2)CC1=O (configuration not stated) | 1.61
9 | Cc1ccc2oc(=O)c(/C=C(\O)C(C)(C)C)nc2c1 | -12.4
10 | Cc1ccc(/C(O)=C/c2nc3ccccc3oc2=O)cc1 | -11.1
11 | O=c1oc2ccc(Cl)cc2nc1/C=C(\O)c1ccco1 | -30.4
12 | CC(C)(C)/C(O)=C/c1nc2ccccc2oc1=O | -3.78
13 | CC(C)C/C(O)=C/c1nc2cc(Cl)ccc2oc1=O | -18.3
14 | Cc1ccc(/C(O)=C/c2nc3cc(C)ccc3oc2=O)cc1 | -48.6
15 | COc1ccc(CNC(=O)CN2C(=O)c3ccccc3C2=O)cc1 | -5.61
16 | CC(=O)c1ccccc1OCCn1nc(C(=O)O)c2ccccc2c1=O | 1.39

Row | Structure (SMILES) | inhibition [%]
17 | COc1ccc(S(=O)(=O)N2CCCC2CNC(=O)C(=O)NCCc2ccccc2)cc1 (configuration not stated) | 0.4
18 | O=C(Nc1cc(C(F)(F)F)ccc1N1CCOCC1)C1=NN(c2ccccc2)C(=O)CC1 | 0.11
19 | Cc1ccccc1-c1nnn(CC(=O)N(C)CC(=O)Nc2ccccc2C(F)(F)F)n1 | 6.76
20 | COc1c[nH]n(-c2ccccc2)c(=O)c1=O | 5.23
21 | C=CCNC(=O)c1ccc(-c2nc(-c3ccccc3)cs2)cc1 | 0.25
22 | CN(C)CCCNC(=O)c1ccc(-c2ccccc2)cc1 | 12.6
23 | CC1CCCCC12NC(=O)N(CC(=O)NCc1ccc3c(c1)OCO3)C2=O (configuration not stated) | 5.06
24 | N#Cc1cc2c(nc1SCC(=O)O)CCCCC2 | 9.95
25 | CCn1cc(C(=O)NCc2ccccc2)c(=O)c2cc(F)c(N3CCN(C(=O)c4ccco4)CC3)cc21 | -5.58
26 | CCCCNC(=O)c1cn(CC)c2cc(N3CCN(C)CC3)c(F)cc2c1=O | -13.3
27 | CCn1cc(C(=O)NCC(C)C)c(=O)c2cc(F)c(N3CCN(C(=O)c4ccco4)CC3)cc21 | 1.03
28 | CCCNC(=O)c1cn(CC)c2cc(N3CCN(C(=O)c4ccco4)CC3)c(F)cc2c1=O | 1.38
29 | CCN(CC)CCNC(=O)c1cn(CC)c2cc(N3CCN(C(=O)c4ccco4)CC3)c(F)cc2c1=O | 5.87
30 | CCn1cc(C(=O)NCCC(C)C)c(=O)c2cc(F)c(N3CCN(C)CC3)cc21 | 5.29
31 | CCN(CC)CCNC(=O)c1cn(CC)c2cc(N3CCN(C)CC3)c(F)cc2c1=O | -0.07
32 | CCn1cc(C(=O)NCc2cccc(F)c2)c(=O)c2cc(F)c(N3CCN(C(=O)c4ccco4)CC3)cc21 | -0.01

Source: PubChem BioAssay AID1850 (Southern Research Specialized Biocontainment Screening …, 2009)
